# Key:
# Assay in all cases: DAPPL (digital affinity profiling via proximity ligation, sequencing); 10 mM Tris-HCl pH 7.5, 50 mM NaCl, 1 mM DTT, 4% glycerol, room temperature, 30 min; GST-TFs on glutathione beads, 16-mer random dsDNA library, 0.1% formaldehyde crosslink after washing; high values mean tight binding
# Details in all cases: protein: recombinant; tags: N-terminal GST; dsDNA, one strand shown
# GABPA = target: T1, GABPA (Homo sapiens, UniProt Q06546 1-454)
# T1 sequence: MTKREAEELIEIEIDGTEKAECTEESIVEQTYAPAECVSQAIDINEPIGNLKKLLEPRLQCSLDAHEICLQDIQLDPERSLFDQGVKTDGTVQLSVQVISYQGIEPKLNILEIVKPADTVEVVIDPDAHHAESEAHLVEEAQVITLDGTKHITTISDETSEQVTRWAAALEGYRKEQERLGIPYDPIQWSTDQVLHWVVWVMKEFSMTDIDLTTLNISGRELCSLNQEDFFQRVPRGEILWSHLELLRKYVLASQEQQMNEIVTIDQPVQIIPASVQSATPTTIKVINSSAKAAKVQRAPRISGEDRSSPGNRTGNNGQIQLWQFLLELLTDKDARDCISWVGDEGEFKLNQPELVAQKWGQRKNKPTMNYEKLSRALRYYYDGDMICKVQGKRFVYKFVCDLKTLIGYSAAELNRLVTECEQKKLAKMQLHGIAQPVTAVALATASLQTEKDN
# How it was run: (§1)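 Beads coated with glutathione captured GST-fused human transcription factors that had been expressed in yeast, and the factors were then given DNA barcodes and pooled with a tag-only sample. The pools were incubated with 200 nmole of a random double-stranded 16-mer DNA library in Tris/NaCl/DTT/glycerol buffer for 30 min at room temperature, washed, crosslinked with 0.1% formaldehyde and proximity-ligated with BsaI/T4 ligase at 37 °C for 1 h. PCR amplification and Illumina NextSeq500 sequencing came last. Binding signal is each hexamer's read frequency for a factor divided by its frequency for the tag-only sample.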
# ERG = target: T2, ERG (Homo sapiens, UniProt P11308 1-479)
# T2 sequence: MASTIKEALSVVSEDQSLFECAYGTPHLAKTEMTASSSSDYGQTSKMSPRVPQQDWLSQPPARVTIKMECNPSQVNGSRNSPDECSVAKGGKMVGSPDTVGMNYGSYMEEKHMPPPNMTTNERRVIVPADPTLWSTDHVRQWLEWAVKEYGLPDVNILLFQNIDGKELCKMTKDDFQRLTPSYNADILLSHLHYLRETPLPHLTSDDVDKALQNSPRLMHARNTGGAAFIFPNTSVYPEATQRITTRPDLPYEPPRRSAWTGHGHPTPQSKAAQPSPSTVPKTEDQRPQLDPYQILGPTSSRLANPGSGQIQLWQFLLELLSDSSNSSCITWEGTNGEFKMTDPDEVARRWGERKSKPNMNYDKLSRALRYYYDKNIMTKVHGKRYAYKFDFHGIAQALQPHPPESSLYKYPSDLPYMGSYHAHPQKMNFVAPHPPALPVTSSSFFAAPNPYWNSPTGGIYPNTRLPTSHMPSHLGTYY
# How it was run: as §1
# ELF1 = ELF1 (Homo sapiens, UniProt P32519 1-619)
# How it was run: as §1
# EHF = target: T3, EHF (Homo sapiens, UniProt Q9NZC4 1-300)
# T3 sequence: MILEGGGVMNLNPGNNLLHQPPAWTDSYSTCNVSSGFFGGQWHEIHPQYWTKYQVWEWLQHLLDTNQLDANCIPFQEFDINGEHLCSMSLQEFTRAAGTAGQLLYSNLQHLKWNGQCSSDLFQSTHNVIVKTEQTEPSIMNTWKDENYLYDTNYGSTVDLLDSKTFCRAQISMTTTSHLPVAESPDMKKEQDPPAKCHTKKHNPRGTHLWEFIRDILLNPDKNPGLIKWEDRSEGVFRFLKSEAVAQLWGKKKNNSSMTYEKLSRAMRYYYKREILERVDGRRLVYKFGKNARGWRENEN
# How it was run: as §1
# SPIC = target: T4, SPIC (Homo sapiens, UniProt Q8N5J4 1-248)
# T4 sequence: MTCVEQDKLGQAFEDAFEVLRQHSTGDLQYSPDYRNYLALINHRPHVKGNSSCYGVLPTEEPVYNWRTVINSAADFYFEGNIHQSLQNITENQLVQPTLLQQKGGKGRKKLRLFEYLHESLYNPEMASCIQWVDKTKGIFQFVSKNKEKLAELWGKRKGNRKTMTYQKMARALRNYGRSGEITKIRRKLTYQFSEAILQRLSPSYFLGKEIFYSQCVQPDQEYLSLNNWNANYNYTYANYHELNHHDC
# How it was run: as §1
# ELF4 = ELF4 (Homo sapiens, UniProt Q99607 1-663)
# How it was run: as §1
# ELK4 = target: T5, ELK4 (Homo sapiens, UniProt P28324-2 1-405)
# T5 sequence: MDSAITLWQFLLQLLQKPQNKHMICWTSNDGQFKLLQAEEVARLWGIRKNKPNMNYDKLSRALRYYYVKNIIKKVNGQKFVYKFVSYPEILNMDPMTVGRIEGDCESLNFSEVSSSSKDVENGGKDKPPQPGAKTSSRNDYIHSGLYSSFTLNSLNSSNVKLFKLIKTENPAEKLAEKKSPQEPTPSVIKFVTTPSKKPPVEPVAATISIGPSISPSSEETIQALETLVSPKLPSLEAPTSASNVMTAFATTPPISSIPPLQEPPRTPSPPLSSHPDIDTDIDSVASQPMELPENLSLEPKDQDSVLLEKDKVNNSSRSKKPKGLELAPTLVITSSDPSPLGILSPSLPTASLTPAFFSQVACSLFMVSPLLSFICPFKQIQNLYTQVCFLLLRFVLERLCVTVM
# How it was run: as §1
# ELF3 = target: T6, ELF3 (Homo sapiens, UniProt P78545 1-371)
# T6 sequence: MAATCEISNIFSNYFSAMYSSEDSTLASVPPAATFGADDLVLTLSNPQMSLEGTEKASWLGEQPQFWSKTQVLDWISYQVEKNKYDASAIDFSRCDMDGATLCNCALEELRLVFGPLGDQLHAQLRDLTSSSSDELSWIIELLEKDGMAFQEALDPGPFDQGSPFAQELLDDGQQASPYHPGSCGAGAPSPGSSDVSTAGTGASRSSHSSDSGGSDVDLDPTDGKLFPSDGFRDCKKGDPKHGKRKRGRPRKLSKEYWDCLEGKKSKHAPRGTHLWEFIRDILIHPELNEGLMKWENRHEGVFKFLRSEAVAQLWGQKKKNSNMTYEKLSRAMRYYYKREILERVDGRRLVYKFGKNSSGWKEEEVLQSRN
# How it was run: as §1
# ETV3L = target: T7, ETV3L (Homo sapiens, UniProt Q6ZN32 1-361)
# T7 sequence: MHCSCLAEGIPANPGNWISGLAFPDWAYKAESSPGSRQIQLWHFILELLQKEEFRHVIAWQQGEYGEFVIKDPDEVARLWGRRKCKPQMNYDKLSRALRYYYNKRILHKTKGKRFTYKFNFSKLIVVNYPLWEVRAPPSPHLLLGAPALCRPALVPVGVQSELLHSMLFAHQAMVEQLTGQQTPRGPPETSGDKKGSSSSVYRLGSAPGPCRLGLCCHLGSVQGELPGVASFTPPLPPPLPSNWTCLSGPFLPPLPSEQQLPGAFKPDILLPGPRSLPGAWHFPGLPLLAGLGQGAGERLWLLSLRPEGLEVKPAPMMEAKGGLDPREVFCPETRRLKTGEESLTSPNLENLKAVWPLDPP
# How it was run: as §1
# ETS2 = target: T8, ETS2 (Homo sapiens, UniProt P15036 1-469)
# T8 sequence: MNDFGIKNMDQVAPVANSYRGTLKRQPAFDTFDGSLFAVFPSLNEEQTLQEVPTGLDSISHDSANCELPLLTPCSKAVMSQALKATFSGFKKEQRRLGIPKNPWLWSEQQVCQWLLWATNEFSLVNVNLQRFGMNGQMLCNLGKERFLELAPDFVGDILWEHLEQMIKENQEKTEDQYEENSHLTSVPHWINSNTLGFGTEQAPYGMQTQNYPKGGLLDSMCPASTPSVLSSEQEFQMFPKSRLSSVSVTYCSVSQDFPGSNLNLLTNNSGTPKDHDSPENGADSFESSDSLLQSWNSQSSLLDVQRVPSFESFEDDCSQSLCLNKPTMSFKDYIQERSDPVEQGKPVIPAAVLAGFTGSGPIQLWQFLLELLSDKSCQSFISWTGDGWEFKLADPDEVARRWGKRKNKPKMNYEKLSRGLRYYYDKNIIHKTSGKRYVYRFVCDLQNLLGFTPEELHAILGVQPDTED
# How it was run: as §1
# SPDEF = target: T9, SPDEF (Homo sapiens, UniProt O95238 1-335)
# T9 sequence: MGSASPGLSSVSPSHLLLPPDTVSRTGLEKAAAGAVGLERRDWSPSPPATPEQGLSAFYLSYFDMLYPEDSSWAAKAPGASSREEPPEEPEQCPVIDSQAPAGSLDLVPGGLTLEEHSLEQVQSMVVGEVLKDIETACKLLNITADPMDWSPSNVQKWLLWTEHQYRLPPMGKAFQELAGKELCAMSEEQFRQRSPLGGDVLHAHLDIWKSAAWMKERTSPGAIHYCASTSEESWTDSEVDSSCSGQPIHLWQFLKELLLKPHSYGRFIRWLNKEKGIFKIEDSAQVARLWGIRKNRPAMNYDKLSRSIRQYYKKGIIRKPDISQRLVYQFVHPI
# How it was run: as §1
# ETV7 = target: T10, ETV7 (Homo sapiens, UniProt Q9Y603 1-341)
# T10 sequence: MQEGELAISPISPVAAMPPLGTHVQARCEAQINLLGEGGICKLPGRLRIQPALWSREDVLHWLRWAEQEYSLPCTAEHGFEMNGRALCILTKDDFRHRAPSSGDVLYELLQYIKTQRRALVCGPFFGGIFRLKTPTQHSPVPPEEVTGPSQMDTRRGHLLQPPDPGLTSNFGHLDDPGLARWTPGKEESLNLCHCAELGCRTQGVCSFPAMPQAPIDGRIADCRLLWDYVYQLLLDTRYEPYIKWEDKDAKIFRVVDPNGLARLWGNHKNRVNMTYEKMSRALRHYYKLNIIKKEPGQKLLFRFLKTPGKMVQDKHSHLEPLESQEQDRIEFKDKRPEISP
# How it was run: as §1
# ETV3 = target: T11, ETV3 (Homo sapiens, UniProt P41162-2 1-143)
# T11 sequence: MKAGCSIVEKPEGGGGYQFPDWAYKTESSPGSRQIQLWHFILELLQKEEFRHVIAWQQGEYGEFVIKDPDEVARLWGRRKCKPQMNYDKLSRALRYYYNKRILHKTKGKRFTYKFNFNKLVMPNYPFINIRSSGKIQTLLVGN
# How it was run: as §1
# ETV6 = ETV6 (Homo sapiens, UniProt P41212 1-452)
# How it was run: as §1
# Chain of ELF4 (Q99607 whole entry): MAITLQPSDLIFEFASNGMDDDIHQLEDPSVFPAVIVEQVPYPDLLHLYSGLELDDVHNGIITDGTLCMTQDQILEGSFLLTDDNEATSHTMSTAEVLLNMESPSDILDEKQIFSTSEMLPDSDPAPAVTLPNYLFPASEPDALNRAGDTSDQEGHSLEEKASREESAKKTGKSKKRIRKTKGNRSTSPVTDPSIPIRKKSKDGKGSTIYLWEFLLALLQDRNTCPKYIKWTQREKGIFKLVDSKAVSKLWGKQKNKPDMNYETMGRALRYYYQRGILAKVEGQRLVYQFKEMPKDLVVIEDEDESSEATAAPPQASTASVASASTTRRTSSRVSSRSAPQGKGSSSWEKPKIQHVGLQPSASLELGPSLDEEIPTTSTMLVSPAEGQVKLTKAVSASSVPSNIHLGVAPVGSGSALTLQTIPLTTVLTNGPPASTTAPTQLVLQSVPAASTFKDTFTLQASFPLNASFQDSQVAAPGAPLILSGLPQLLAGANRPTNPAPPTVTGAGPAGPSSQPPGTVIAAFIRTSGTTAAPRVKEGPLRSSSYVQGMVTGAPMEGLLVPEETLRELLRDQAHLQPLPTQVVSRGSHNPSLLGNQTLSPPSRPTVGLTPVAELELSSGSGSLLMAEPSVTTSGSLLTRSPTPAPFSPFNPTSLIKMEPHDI
# Chain of ETV6 (P41212 whole entry): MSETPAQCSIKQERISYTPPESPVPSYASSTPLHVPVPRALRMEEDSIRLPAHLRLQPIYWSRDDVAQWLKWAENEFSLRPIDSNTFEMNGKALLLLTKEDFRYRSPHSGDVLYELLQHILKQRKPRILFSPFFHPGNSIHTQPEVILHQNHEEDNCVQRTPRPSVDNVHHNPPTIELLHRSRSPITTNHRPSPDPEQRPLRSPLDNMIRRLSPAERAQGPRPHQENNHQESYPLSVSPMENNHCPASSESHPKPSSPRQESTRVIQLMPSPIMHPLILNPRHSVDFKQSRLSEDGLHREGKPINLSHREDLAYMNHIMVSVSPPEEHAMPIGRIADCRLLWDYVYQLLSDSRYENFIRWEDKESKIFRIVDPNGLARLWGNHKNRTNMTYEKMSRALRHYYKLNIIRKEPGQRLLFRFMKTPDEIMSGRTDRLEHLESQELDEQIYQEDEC
# Chain of ELF1 (P32519 whole entry): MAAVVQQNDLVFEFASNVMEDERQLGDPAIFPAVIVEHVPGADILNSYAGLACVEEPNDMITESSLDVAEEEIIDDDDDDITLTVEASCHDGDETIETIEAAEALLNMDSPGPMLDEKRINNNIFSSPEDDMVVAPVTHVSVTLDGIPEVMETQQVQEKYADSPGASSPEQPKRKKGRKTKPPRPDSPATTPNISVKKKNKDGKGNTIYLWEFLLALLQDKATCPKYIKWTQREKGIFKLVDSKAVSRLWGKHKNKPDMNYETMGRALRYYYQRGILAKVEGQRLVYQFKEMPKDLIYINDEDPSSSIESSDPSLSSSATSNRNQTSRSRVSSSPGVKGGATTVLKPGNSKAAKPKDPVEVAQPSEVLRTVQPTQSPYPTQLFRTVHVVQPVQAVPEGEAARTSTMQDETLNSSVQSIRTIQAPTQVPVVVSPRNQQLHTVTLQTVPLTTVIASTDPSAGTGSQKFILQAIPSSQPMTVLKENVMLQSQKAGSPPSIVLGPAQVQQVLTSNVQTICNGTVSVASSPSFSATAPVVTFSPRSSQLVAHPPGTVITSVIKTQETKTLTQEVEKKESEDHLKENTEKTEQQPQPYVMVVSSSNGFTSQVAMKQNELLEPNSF
sequence,measurement,setting,value
CATGCG,binding signal,GABPA,"1.06 fold enrichment (6-mer frequency, TF over GST control)"
same,binding signal,ERG,"1.03 fold enrichment (6-mer frequency, TF over GST control)"
same,binding signal,ELF1,"1.07 fold enrichment (6-mer frequency, TF over GST control)"
same,binding signal,EHF,"1.06 fold enrichment (6-mer frequency, TF over GST control)"
same,binding signal,SPIC,"1 fold enrichment (6-mer frequency, TF over GST control)"
same,binding signal,ELF4,"1.02 fold enrichment (6-mer frequency, TF over GST control)"
same,binding signal,ELK4,"1.11 fold enrichment (6-mer frequency, TF over GST control)"
same,binding signal,ELF3,"1.29 fold enrichment (6-mer frequency, TF over GST control)"
same,binding signal,ETV3L,"1.01 fold enrichment (6-mer frequency, TF over GST control)"
same,binding signal,ETS2,"1 fold enrichment (6-mer frequency, TF over GST control)"
same,binding signal,SPDEF,"1.01 fold enrichment (6-mer frequency, TF over GST control)"
same,binding signal,ETV7,"1.21 fold enrichment (6-mer frequency, TF over GST control)"
same,binding signal,ETV3,"1.03 fold enrichment (6-mer frequency, TF over GST control)"
same,binding signal,ETV6,"1.16 fold enrichment (6-mer frequency, TF over GST control)"

# — PMC7862700, “An all-to-all approach to the identification of sequence-specific readers for epigenetic DNA modifications on cytosine”
